Screening results (PubChem BioAssay)
A selection: hits, their analogues and other compounds. The true share with any hit is near 3.5%.
GPR151 ag: activators of human GPR151, primary screen, cell-based, PathHunter beta-arrestin, luminescence | G-protein coupled receptor 151 (Homo sapiens), Q8TDV0 | PathHunter beta-arrestin GPR151 cells | 650,000 compounds, 1% hits | activation, % at 11.2 µM; in the data active means activation above about 4.9%;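 further: 0% = median of compound wells and 100% = cells with positive control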
FBW7 activator: FBW7 E3 ligase activators, primary screen, biochemical, AlphaScreen, human; AlphaScreen FBW7–phospho-cyclin E peptide binding, activator screen; normalized activity (activation), % at 26.1 µM; 650,000 compounds, 0.13% hits; AID 1259310, 2017; in the data active means normalized activity above about 1.9%;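 further: purified mutant Fbw7 with reduced substrate affinity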
TEAD-YAP block: TEAD-YAP interaction inhibition, primary screen, TEAD-YAP interaction inhibitor project, luminescence, HEK-TIYL cells; TEAD-Gal4/YAP UAS-luciferase luminescence; inhibition, % at 9.12 µM; 640,000 compounds, 1.4% hits; AID 1259422, 2018; in the data active means inhibition above about 32%;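 further: 0% = median of test compound wells and 100% = reference inhibitor wells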
MITF primary: MITF inhibitors, primary screen, biochemical, AlphaScreen, human | Microphthalmia-associated transcription factor (Homo sapiens), O75030 | AlphaScreen MITF homodimerization, bead proximity signal | inhibition, % at 2.6 µM | 650,000 compounds, 0.91% hits | AID 1259374, 2018; in the data active means inhibition above about 50%;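 further: 0% = vehicle wells with protein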
Target sequence (O75030 whole entry, looked up): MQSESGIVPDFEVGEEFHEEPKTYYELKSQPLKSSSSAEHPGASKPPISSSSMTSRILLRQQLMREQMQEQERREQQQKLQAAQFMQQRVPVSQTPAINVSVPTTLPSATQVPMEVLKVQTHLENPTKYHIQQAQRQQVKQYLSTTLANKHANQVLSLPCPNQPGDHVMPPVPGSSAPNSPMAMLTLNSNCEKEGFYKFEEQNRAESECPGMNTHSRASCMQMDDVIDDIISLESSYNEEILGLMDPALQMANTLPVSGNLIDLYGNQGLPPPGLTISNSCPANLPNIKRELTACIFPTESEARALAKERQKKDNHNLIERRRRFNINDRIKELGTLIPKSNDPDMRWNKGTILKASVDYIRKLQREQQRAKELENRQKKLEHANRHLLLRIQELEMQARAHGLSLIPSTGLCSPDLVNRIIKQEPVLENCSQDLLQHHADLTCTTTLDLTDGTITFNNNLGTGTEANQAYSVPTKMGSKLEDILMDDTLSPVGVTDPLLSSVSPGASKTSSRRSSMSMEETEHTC
MITF inh conf: MITF inhibitors, retest of hits, confirmation, biochemical, AlphaScreen, triplicate. inhibition, % at 2.6 µM. 4,700 compounds, 16% hits. shares compounds with MITF primary. AlphaScreen MITF homodimerization, biotin/His-MITF beads;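 active means inhibition above a cutoff derived from the DMSO control wells, cut at about 28% in these data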;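 further: 0% = MITF dimer wells with DMSO only; inhibitors lower the bead chemiluminescence by keeping MITF from dimerizing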
AS interf ctr: AlphaScreen optical interference compounds, counter-screen for MITF inhibitor project, biochemical, triplicate; shares compounds with MITF primary; LysRS AlphaScreen counterscreen, signal interference; inhibition, % at 2.6 µM; 4,700 compounds, 7.6% hits; AID 1259376, 2018;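 active means inhibition above a cutoff derived from the DMSO control wells, cut at about 30% in these data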
* hit, by the source's call; . = no result given.

SMILES	GPR151 ag	FBW7 activator	TEAD-YAP block	MITF primary	MITF inh conf	AS interf ctr
CCOC(=O)C1=C(C)N=c2s/c(=C\c3c(C)[nH]c4ccccc34)c(=O)n2C1c1ccccc1 (configuration not stated)	3.3	0.0	2.6	66.2*	-6.8	-7.5
COc1cc(C(=O)N2CCN(C3CCC(c4ccccc4)CC3)CC2)cc(OC)c1OC (configuration not stated)	-1.5	0.4	0.5	50.7*	13.1	17.4
C=C(C)CN(CC)C(=O)COC(=O)Cn1[nH]c(=O)c2ccccc2c1=O	0.8	0.0	-4.3	-6.9	.	.
CCCS(=O)(=O)N1CCN=C1SCc1ccccc1	0.8	0.0	-4.4	-0.1	.	.
CCOc1ccc(C(=O)Nc2sc(C)c(C)c2C#N)cc1	-0.9	0.0	-5.0	14.4	.	.
COCCCNC(=O)c1ccc(F)cc1	-0.6	0.7	-9.2	13.7	.	.
NC(=O)NC(=O)CSc1nnc(-c2ccco2)n1N	2.0	0.0	11.0	6.7	.	.
Cn1c(-c2ccc3c(c2)OCO3)cnc1NCc1cccc(F)c1	-0.4	0.1	-29.6	54.5*	-16.4	-6.3
COc1ccccc1/C=C/CN1CC(C)OC(C)C1 (configuration not stated)	2.9	0.2	2.1	52.9*	-0.1	-2.5
COc1cccc(C(=O)N[C@H]2C[C@H]3C(=O)N[C@H](C)C(=O)N3C2)c1	-0.8	-0.2	-5.1	65.9*	-1.7	-7.4
CCCOc1cccc(CNc2cccc([N+](=O)[O-])c2)c1	-0.3	0.2	13.0	-22.2	.	.
CCS(=O)(=O)N1CCN(C2CCCC2)CC1	2.5	-0.1	-2.6	33.7	.	.
O=c1c2c3c(sc2nc2n1CCCCC2)CCC3	0.3	0.0	-25.8	70.6*	-5.3	0.2
O=C(CNCCCN1CCOCC1)Nc1ccc2c(c1)OCO2	-0.9	-0.1	1.8	70.8*	3.9	11.6
CCC(CC)CN1CCc2nnc(CNC(=O)C3CCC(=O)N3)n2CC1 (configuration not stated)	0.4	0.0	-0.3	78.5*	0.5	2.5
COc1ccccc1-n1c(SCC(=O)Nc2ccc(C)cc2)nnc1-c1ccncc1	-0.6	0.0	4.0	-16.2	.	.
COc1ccc(S(=O)(=O)N(CC(=O)N2CCOCC2)Cc2ccccc2)cc1C	0.7	-0.1	3.5	-23.8	.	.
CCN1CCCC1CNCC(O)COc1ccccc1 (configuration not stated)	-0.8	0.3	2.4	55.6*	-12.1	-7.3
O=C(N1CCN(Cc2ccccc2)CC1)C12CC3CC(CC(O)(C3)C1)C2	1.0	-0.1	-3.1	53.0*	12.6	10.0
Cc1ccc(-c2nnc(Nc3ccc(Cl)cc3)c3ccccc23)cc1S(=O)(=O)NC(C)(C)C	-0.1	0.2	-5.9	-8.2	.	.
COc1cc(/C=C/C(=O)OCC(=O)Nc2ccc([N+](=O)[O-])cc2C#N)ccc1O	-0.8	0.6	9.8	71.8*	1.5	5.2
Cc1ccc(C(C)C)c(OCC#CCN2CCOCC2)c1	-1.3	0.1	-9.8	54.9*	3.9	14.3
COc1ccc(CN2CCC(N3CC(C)OC(C)C3)CC2)c(OC)c1OC (configuration not stated)	0.5	-0.1	9.0	64.6*	-2.3	2.1
O=C(CCS(=O)(=O)c1ccc(Br)s1)NCc1ccccc1Cl	-1.1	0.0	2.4	-4.7	.	.
Cn1c(-c2ccc(F)cc2)cnc1NCc1ccc(F)cc1	-0.3	0.1	7.9	52.6*	-3.0	0.0
SMILES	GPR151 ag	FBW7 activator	TEAD-YAP block	MITF primary	MITF inh conf	AS interf ctr
CC(=O)Nc1cccc(NC(=S)Nc2ccc(S(N)(=O)=O)cc2)c1	-0.5	-0.2	1.2	-2.2	.	.
O=C(CNCCc1ccc2c(c1)OCCO2)N1CCc2ccccc21	0.4	-0.1	6.7	50.7*	-2.8	7.1
Clc1ccc(OCc2nc(-c3cccnc3)no2)c(Br)c1	-1.7	0.0	-30.0	14.7	.	.
CCOC(=O)c1ccc(NC(=O)/C(=C\c2ccco2)NC(=O)c2ccccc2OC)cc1	-0.7	0.1	-9.5	18.3	.	.
Cc1ccc(NN=c2c(=O)c3ccccc3c2=O)cc1	0.1	0.2	-38.6	26.5	.	.
COc1ccccc1C1(O)CCN(C(=O)C(C)C)CC1	-0.6	1.1	10.6	23.3	.	.
